This passage reports composite z-score and z-score results from PubChem BioAssay.

Assay [1] deals with XIP peptide (Xip251-270) binding. Nature of the assay: XIP fragment 251-270 binding compounds – biochemical, small-molecule microarray, fluorescence 635/667 nm, 0.1 µg/mL protein, primary screen (AID 1182). The following applies: fluorescent protein binding, 635 nm, higher = more signal, called active from +8 up or from −8 down.
A further assay relates to XIP peptide (Xip251-270). Nature of the assay: compounds binding XIP fragment 251-270 – biochemical, small-molecule microarray, fluorescence 635/667 nm, 0.5 µg/mL protein, primary screen (AID 1183). The settings on record: fluorescence 635 nm, higher = more signal.
Assay [2] can be described thus: blood-stage malaria parasite viability loss – strain 3D7, DAPI fluorescence, 100 nL, primary screen (AID 1184).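 Note: parasites grown inside human red blood cells in medium with human serum.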 The settings on record: P. falciparum 3D7 growth, 3 d, higher = more signal.
The target in assay [3] is Homeobox protein Hox-A13 (Mus musculus) (UniProt Q62424). Nature of the assay: disruptors of Hoxa13 oligonucleotide interaction – biochemical, fluorescence polarization, labeled oligonucleotide, primary screen (AID 1185). The following applies: Hoxa13:DNA binding, 15 min, higher = more signal, called active from +8 up or from −8 down.
Homeobox protein Hox-A13 (Mus musculus), sequence (Q62424 whole entry, looked up): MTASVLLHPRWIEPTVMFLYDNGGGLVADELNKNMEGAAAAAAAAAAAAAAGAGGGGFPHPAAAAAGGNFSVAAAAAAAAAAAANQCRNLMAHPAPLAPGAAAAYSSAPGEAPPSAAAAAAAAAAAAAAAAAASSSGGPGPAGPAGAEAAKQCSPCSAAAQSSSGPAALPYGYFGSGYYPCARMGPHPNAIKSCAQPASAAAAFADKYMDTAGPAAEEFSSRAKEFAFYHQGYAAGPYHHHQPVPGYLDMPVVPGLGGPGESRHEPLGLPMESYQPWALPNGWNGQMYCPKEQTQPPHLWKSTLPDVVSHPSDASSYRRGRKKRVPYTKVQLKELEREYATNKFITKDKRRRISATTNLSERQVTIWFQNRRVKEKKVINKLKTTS
Assay [4] is described as follows: blockers of DNA damage checkpoint Chk1 activation – imaging, HeLa, hydroxyurea, phospho-Chk1 antibody, percent positive cells, primary screen (AID 1186). The settings on record: hydroxyurea-induced phospho-Chk1 immunofluorescence imaging, higher = more signal.
Assay [5] can be described thus: blockers of DNA damage checkpoint Chk1 activation – imaging, HeLa, hydroxyurea, phospho-Chk1 nuclear intensity, primary screen (AID 1187). The settings on record: hydroxyurea-induced phospho-Chk1 immunofluorescence imaging, higher = more signal.

The source made the active and inactive calls. Unless noted, the rule behind the calls is not given here.

Take `O=C1O[C@H](c2ccccc2)[C@H](c2ccccc2)N2[C@H]1[C@@H](C(=O)NC[C@H](O)c1ccccc1)[C@]1(C(=O)Nc3ccc(C#CC4(O)CCCCCC4)cc31)[C@H]2c1ccc(OCCO)cc1`: the composite z-score in assay [1] was -0.342 (inactive); in the assay with XIP peptide (Xip251-270) it was 0.799. Further, the z-score in assay [2] is -1.45; in assay [3] it was 0.199 (inactive); in assay [4], -0.309 (inactive); in assay [5], -0.412 (inactive).

On to `[N-]=[N+]=NCc1ccccc1C[C@]1(C(=O)N2CCCCC2)N=C(c2ccc(OCCCO)cc2)O[C@H]1c1ccccc1CN=[N+]=[N-]`, for which the composite z-score in assay [1] is 1.52 (inactive); in the assay with XIP peptide (Xip251-270), 0.811. The z-score in assay [2] was -2.32; in assay [3] it was 1.1 (inactive); in assay [4], -0.0016 (inactive); in assay [5], 0.164 (inactive).

As to `O=C1c2ccccc2[C@](Cc2ccccc2I)(C(=O)O)[C@H](c2ccc(CO)cc2)N1C1CCCCC1`, the composite z-score is 1.87 (inactive) in assay [1] and 0.734 in the assay on XIP peptide (Xip251-270). In addition, the z-score is -1.49 in assay [2], -2.96 (inactive) in assay [3], -0.225 (inactive) in assay [4] and -0.395 (inactive) in assay [5].

Consider `COC(=O)[C@H]1[C@@H]2COc3ccccc3[C@H]2N[C@H]1C(=O)OC`, for which the results for the composite z-score (in assay [1]; with XIP peptide (Xip251-270)) were 0.22 (inactive) and 0.522, respectively. In addition, the z-score was 0.535 in assay [2], -0.726 (inactive) in assay [3], -0.953 (inactive) in assay [4] and -0.134 (inactive) in assay [5].

Consider `Cc1ccc(N2C(=O)c3ccccc3[C@](C)(C(=O)O)[C@@H]2c2ccc(CO)cc2)nc1`, for which the composite z-score in assay [1] was -0.235 (inactive); in the assay on XIP peptide (Xip251-270), -1.16. Further, the z-score is -0.63 in assay [2], -0.0226 (inactive) in assay [3], 0.153 (inactive) in assay [4] and 0.522 (inactive) in assay [5].

With `COCCOC(=O)N1C(=O)[C@@]2(c3cc(C#CCCO)ccc31)[C@H](c1ccc(O)cc1)N1[C@H](c3ccccc3)[C@H](c3ccccc3)OC(=O)[C@H]1[C@@H]2C(=O)Nc1nc2ccccc2s1`, the composite z-score in assay [1] is 0.449 (inactive); with XIP peptide (Xip251-270) it was 0.635. In addition, the z-score in assay [2] is -1.04; in assay [3], -1.98 (inactive); in assay [4] it was -0.534 (inactive); in assay [5] it was -0.733 (inactive).

Consider `C=CCC(OC(C)=O)[C@@H]1[C@@H](N(Cc2cccc3ccccc23)C(=O)c2ccc(C)cc2)c2cc(OCCCO)ccc2N1C(=O)c1ccc(-c2ccccc2)cc1` (stereo partly specified), for which the composite z-score in assay [1] is -0.115 (inactive); with XIP peptide (Xip251-270), 0.481. The z-score in assay [2] was -1.93; in assay [3], -0.128 (inactive); in assay [4], -0.35 (inactive); in assay [5], -0.844 (inactive).

As for `CC(=O)NCCCC[C@@H]1NC(=O)[C@H]2C[C@@H](C(=O)NCCCCCCN(C)C)[C@@H](c3ccc(O)cc3)N2C1=O`, the results for the composite z-score (in assay [1]; with XIP peptide (Xip251-270)) were 1.76 (inactive) and 0.832, respectively. Besides, the z-score in assay [2] was -1.01; in assay [3], -1.9 (inactive); in assay [4] it was 0.0655 (inactive); in assay [5], 0.0377 (inactive).

Turning to `Cc1ccc([C@@H]2CC=C(C(=O)O)[C@H](c3ccccc3)N2S(=O)(=O)c2ccc(C)cc2)cc1`, the composite z-score in assay [1] is 1.71 (inactive); in the assay on XIP peptide (Xip251-270), 0.909. Also, the z-score in assay [2] is -0.745; in assay [3] it was -7.09 (inactive); in assay [4], -0.489 (inactive); in assay [5], -0.824 (inactive).

On to `CCOC(=O)C[C@H]1[C@H](OC(=O)c2ccccc2-c2ccccc2)[C@@H](NC(=O)C2CCCCC2)c2cc(OCCCO)ccc2N1C(=O)c1ccccc1`, for which the composite z-score in assay [1] is -0.339 (inactive); with XIP peptide (Xip251-270) it was 0.0325. Moreover, the z-score in assay [2] was -1.35; in assay [3], -3.05 (inactive); in assay [4], -0.319 (inactive); in assay [5], -0.0975 (inactive).

`CC[C@H]1C2=C3C(CC[C@H]4C(OC)OC[C@](C)([C@@H]34)N(C(=O)OC(C)(C)C)C2)C(CO)C1CO` (stereo partly specified): the composite z-score in assay [1] is 0.442 (inactive); in the assay with XIP peptide (Xip251-270) it was 0.701. Also, the z-score in assay [2] was -0.62; in assay [3] it was -4.74 (inactive); in assay [4] it was -1.37 (inactive); in assay [5], -1.18 (inactive).

With `C[N+](C)(C)CCCCNC(=O)[C@@H]1C[C@@H]2C(=O)N3CCC[C@H]3C(=O)N2[C@@H]1c1cccc(OCCO)c1`, the results for the composite z-score (in assay [1]; in the assay on XIP peptide (Xip251-270)) were 3.4 (inactive) and 0.839, respectively. In addition, the z-score in assay [2] was -0.294; in assay [3] it was -1.2 (inactive); in assay [4] it was -0.162 (inactive); in assay [5], 0.319 (inactive).

Consider `CN(C)c1ccc(C(O)C2C=CC3C(=O)NC(=O)C3N2Nc2ccc(Cl)cc2Cl)cc1` (stereo unspecified), for which the composite z-score in assay [1] is -0.0906 (inactive); in the assay on XIP peptide (Xip251-270) it was 0.16. The z-score in assay [2] was -0.599; in assay [3] it was -4.19 (inactive); in assay [4] it was -0.0923 (inactive); in assay [5] it was 0.0147 (inactive).

On to `C=CCN(C(=O)C1N(c2ccc(CCO)cc2)C(=O)C2C(C(=O)O)C3C=CC21O3)C(C)(C)C` (stereo unspecified), for which the composite z-score was 0.865 (inactive) in assay [1] and -1.52 in the assay with XIP peptide (Xip251-270). Moreover, the z-score is -1.71 in assay [2], 0.729 (inactive) in assay [3], 0.0293 (inactive) in assay [4] and -0.112 (inactive) in assay [5].

Turning to `[N-]=[N+]=NCc1ccccc1[C@H]1OC(c2ccc(OCCCO)cc2)=N[C@@]1(Cc1ccccc1N=[N+]=[N-])C(=O)NCc1ccccc1`, the values for the composite z-score (in assay [1]; with XIP peptide (Xip251-270)) were 0.0116 (inactive) and 0.649, respectively. Further, the z-score in assay [2] was -2.49; in assay [3], -1.23 (inactive); in assay [4] it was -0.0872 (inactive); in assay [5], -0.747 (inactive).

Turning to `C=CCN1C(=O)[C@]2(O[C@H](CCn3cc(CCO)nn3)[C@@H]([Si](C)(C)c3ccc(OC)cc3)[C@@H]2C)c2cc(NC(=O)c3ccc(OC)cc3)ccc21`, the composite z-score in assay [1] is 1.02 (inactive); in the assay on XIP peptide (Xip251-270), 0.18. Moreover, the z-score is -2.84 in assay [2], -4.21 (inactive) in assay [3], -0.798 (inactive) in assay [4] and -0.823 (inactive) in assay [5].
